# Laboratory results taken from ChEMBL document CHEMBL1961873, “Compounds: GSK PKIS; Assays: Nanosyn kinase panel” (2012).
# Values joined by “and” are separate entries in the source; they are usually repeats but may differ in a detail not shown here. Identical values can stand only once.
# Target: T1, Serine/threonine-protein kinase 4 (Homo sapiens) (UniProt Q13043)
# T1 sequence (whole entry): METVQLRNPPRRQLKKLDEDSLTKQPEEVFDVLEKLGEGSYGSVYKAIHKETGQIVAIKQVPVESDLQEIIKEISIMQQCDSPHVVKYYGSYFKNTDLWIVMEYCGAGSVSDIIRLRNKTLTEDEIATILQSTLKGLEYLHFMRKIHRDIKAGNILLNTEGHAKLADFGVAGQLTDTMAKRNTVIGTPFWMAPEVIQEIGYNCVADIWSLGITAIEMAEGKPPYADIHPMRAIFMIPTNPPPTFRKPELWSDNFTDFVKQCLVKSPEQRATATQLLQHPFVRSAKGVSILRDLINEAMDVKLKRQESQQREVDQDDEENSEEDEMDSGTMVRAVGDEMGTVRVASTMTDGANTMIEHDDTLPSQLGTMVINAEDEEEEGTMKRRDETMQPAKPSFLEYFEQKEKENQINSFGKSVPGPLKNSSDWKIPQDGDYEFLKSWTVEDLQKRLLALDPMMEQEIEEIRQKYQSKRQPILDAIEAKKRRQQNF
# Conditions: at 0.1 µM
row,Compound,inhibition [%]
1,COc1cc(N2CCN(C(C)C)CC2)ccc1Nc1nc(Nc2cccc(F)c2C(=O)O)c2cc[nH]c2n1,5.23
2,Cn1c(-c2nonc2N)nc2cnccc21,3.91
3,Fc1cccc(COc2ccc(Nc3ncncc3C#Cc3ccccc3)cc2Cl)c1,6.89
4,CN(c1ccc(NC(=O)NCCN2CCOCC2)cc1)c1ccnc(Nc2ccc(CS(C)(=O)=O)cc2)n1,7.84
5,COc1cc(Nc2ncc(-c3ccccc3)o2)cc(OC)c1,3.72
6,COC(=O)Nc1nc2ccc(Oc3ccc(NC(=O)Nc4cc(C(F)(F)F)ccc4F)cc3)cc2s1,-0.61
7,c1ccc(-c2n[nH]cc2-c2ccnc(-c3ccc(OCCn4ccnc4)cc3)c2)nc1,-0.86
8,OCCCNc1nccc(-c2c(-c3ccc(F)cc3)nn3cc(C(F)(F)F)ccc23)n1,3.31
9,O=C(O[C@H]1CN[C@H](C#Cc2cc3ncnc(Nc4ccc5c(ccn5Cc5cc(F)ccc5F)c4)c3s2)C1)N1CCOCC1,2.68
10,NC(=O)c1ccc2c(-c3ccnc(NCCCO)n3)c(-c3ccc(F)cc3)nn2c1,4.48
11,FC(F)(F)CNc1nccc(-c2cnn3ncccc23)n1,3.65
12,CS(=O)(=O)Nc1ccc(-c2cc(-c3ccccc3)cc(C(N)=O)c2N)cc1,0.24
13,CS(=O)(=O)CCNCc1ccc(-c2ccc3ncnc(Nc4ccc(OCc5cccc(C(F)(F)F)c5)cc4)c3c2)o1,3.43
14,COc1cccc(Nc2nccc(-c3cnn4ncccc34)n2)c1,6.23

# Target: T1, Serine/threonine-protein kinase 4 (Homo sapiens)
# Conditions: at 1 µM
row,Compound,inhibition
1,NS(=O)(=O)c1ccc(N/N=C2\C(=O)Nc3ccc(C(=O)NCc4ccncc4)cc32)cc1,76.1%
2,CCCNc1cccc(-n2ncc3c(N/N=C/c4ccncc4)ncnc32)c1,12.3%
3,c1cnn2ncc(-c3ccnc(NCCCN4CCOCC4)n3)c2c1,1.9%
4,O=C(Nc1n[nH]c2nnc(-c3cccnc3)cc12)C1CC1,-0.48%
5,COC(=O)Nc1nc2cc(Oc3ccc(NC(=O)Nc4ccccc4)cc3)ccc2[nH]1,4.62%
6,Fc1ccc(Nc2nccc(-c3c(-c4ccc(C(F)(F)F)cc4)nn4ncccc34)n2)cc1F,7.23%
7,CCS(=O)(=O)c1ccc(OC)c(Nc2ncc(-c3cccc(F)c3)o2)c1,8.63%
8,CN1CCC(C(=O)Nc2n[nH]c3nc(-c4ccc(O)cc4)c(Br)cc23)CC1,14.7% and 2.3%
9,CC1=C(C(=O)Nc2ccc3[nH]nc(C)c3c2)C(c2ccc(C(F)(F)F)cc2)CC(=O)N1 (stereo unspecified),7.56%
10,COc1cccc(-n2ncc3c(N/N=C/c4ccc(C(=O)NCCN(C)C)cc4)ncnc32)c1,10.1%
11,N#Cc1ccc2c(-c3ccnc(NC4CC4)n3)c(-c3ccc(F)cc3)nn2c1,1.31%
12,COc1ccc(Nc2ncc(-c3ccccc3)o2)cc1OC,4.87%
13,Nc1nccc(-c2c(-c3ccc(F)cc3)ncn2C2CCNCC2)n1,-0.43% and 1.1%
14,Cc1cc(O)cc(C)c1/C=C/c1cncc(C(N)=O)c1,7.28%
15,N#Cc1cccc(Nc2ncc(-c3ccccc3)o2)c1,5.15%
16,CC1=C(C(=O)Nc2ccc3[nH]ncc3c2)C(c2ccc(F)cc2)N=C(c2ccc(C(F)(F)F)nc2)N1 (stereo unspecified),2.27%

row,Compound,inhibition
1,COc1cc2c(cc1Nc1nc(Nc3cccc(F)c3C(N)=O)c3cc[nH]c3n1)N(C(=O)CN1CCN(C(C)C)CC1)CC2,3.77%
2,COc1cc(N2CCN(C(C)C)CC2)ccc1Nc1nc(Nc2cccc(F)c2C(=O)O)c2cc[nH]c2n1,9.21%
3,Cn1c(-c2nonc2N)nc2cnccc21,3.75%
4,Fc1cccc(COc2ccc(Nc3ncncc3C#Cc3ccccc3)cc2Cl)c1,9.95%
5,CN(c1ccc(NC(=O)NCCN2CCOCC2)cc1)c1ccnc(Nc2ccc(CS(C)(=O)=O)cc2)n1,18.8%
6,COc1cc(Nc2ncc(-c3ccccc3)o2)cc(OC)c1,6.2%
7,COC(=O)Nc1nc2ccc(Oc3ccc(NC(=O)Nc4cc(C(F)(F)F)ccc4F)cc3)cc2s1,-1.63%
8,c1ccc(-c2n[nH]cc2-c2ccnc(-c3ccc(OCCn4ccnc4)cc3)c2)nc1,6.24%
9,OCCCNc1nccc(-c2c(-c3ccc(F)cc3)nn3cc(C(F)(F)F)ccc23)n1,5.88%
10,O=C(O[C@H]1CN[C@H](C#Cc2cc3ncnc(Nc4ccc5c(ccn5Cc5cc(F)ccc5F)c4)c3s2)C1)N1CCOCC1,4.43%
11,NC(=O)c1ccc2c(-c3ccnc(NCCCO)n3)c(-c3ccc(F)cc3)nn2c1,5.36%
12,FC(F)(F)CNc1nccc(-c2cnn3ncccc23)n1,3.82%
13,CS(=O)(=O)Nc1ccc(-c2cc(-c3ccccc3)cc(C(N)=O)c2N)cc1,0.83%
14,CS(=O)(=O)CCNCc1ccc(-c2ccc3ncnc(Nc4ccc(OCc5cccc(C(F)(F)F)c5)cc4)c3c2)o1,5.83%
15,COc1cccc(Nc2nccc(-c3cnn4ncccc34)n2)c1,30%

# Target: T2, Serine/threonine-protein kinase 3 (Homo sapiens) (UniProt Q13188);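 further: reported value is the mean percent inhibition of MST2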
# T2 sequence (whole entry): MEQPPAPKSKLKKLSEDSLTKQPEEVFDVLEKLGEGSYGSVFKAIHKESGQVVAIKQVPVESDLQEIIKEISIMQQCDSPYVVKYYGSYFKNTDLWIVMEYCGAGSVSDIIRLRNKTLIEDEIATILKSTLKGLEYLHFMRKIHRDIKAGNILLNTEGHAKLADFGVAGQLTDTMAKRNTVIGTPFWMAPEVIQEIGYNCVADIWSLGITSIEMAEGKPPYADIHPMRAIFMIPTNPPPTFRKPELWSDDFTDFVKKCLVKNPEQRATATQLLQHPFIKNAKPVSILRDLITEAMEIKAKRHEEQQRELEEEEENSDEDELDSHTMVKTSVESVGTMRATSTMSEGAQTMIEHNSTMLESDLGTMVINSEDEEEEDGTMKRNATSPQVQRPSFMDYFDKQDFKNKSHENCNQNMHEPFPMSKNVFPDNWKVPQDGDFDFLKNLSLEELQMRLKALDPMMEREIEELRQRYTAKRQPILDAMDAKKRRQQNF
# Conditions: at 0.1 µM
row,Compound,inhibition
1,NS(=O)(=O)c1ccc(N/N=C2\C(=O)Nc3ccc(C(=O)NCc4ccncc4)cc32)cc1,31.2%
2,CCCNc1cccc(-n2ncc3c(N/N=C/c4ccncc4)ncnc32)c1,5.92%
3,c1cnn2ncc(-c3ccnc(NCCCN4CCOCC4)n3)c2c1,3.76%
4,O=C(Nc1n[nH]c2nnc(-c3cccnc3)cc12)C1CC1,-2.99%
5,COC(=O)Nc1nc2cc(Oc3ccc(NC(=O)Nc4ccccc4)cc3)ccc2[nH]1,5.39%
6,Fc1ccc(Nc2nccc(-c3c(-c4ccc(C(F)(F)F)cc4)nn4ncccc34)n2)cc1F,6.51%
7,CCS(=O)(=O)c1ccc(OC)c(Nc2ncc(-c3cccc(F)c3)o2)c1,5.69%
8,CN1CCC(C(=O)Nc2n[nH]c3nc(-c4ccc(O)cc4)c(Br)cc23)CC1,6.33% and 2.47%
9,CC1=C(C(=O)Nc2ccc3[nH]nc(C)c3c2)C(c2ccc(C(F)(F)F)cc2)CC(=O)N1 (stereo unspecified),5.03%
10,COc1cccc(-n2ncc3c(N/N=C/c4ccc(C(=O)NCCN(C)C)cc4)ncnc32)c1,4.33%
11,N#Cc1ccc2c(-c3ccnc(NC4CC4)n3)c(-c3ccc(F)cc3)nn2c1,1.49%
12,COc1ccc(Nc2ncc(-c3ccccc3)o2)cc1OC,-0.13%
13,Nc1nccc(-c2c(-c3ccc(F)cc3)ncn2C2CCNCC2)n1,-3.39% and 1.21%
14,Cc1cc(O)cc(C)c1/C=C/c1cncc(C(N)=O)c1,2.17%
15,N#Cc1cccc(Nc2ncc(-c3ccccc3)o2)c1,4.16%
16,CC1=C(C(=O)Nc2ccc3[nH]ncc3c2)C(c2ccc(F)cc2)N=C(c2ccc(C(F)(F)F)nc2)N1 (stereo unspecified),2.18%

row,Compound,inhibition
1,COc1cc2c(cc1Nc1nc(Nc3cccc(F)c3C(N)=O)c3cc[nH]c3n1)N(C(=O)CN1CCN(C(C)C)CC1)CC2,2.26%
2,COc1cc(N2CCN(C(C)C)CC2)ccc1Nc1nc(Nc2cccc(F)c2C(=O)O)c2cc[nH]c2n1,5.03%
3,Cn1c(-c2nonc2N)nc2cnccc21,4.04%
4,Fc1cccc(COc2ccc(Nc3ncncc3C#Cc3ccccc3)cc2Cl)c1,6.83%
5,CN(c1ccc(NC(=O)NCCN2CCOCC2)cc1)c1ccnc(Nc2ccc(CS(C)(=O)=O)cc2)n1,6.91%
6,COc1cc(Nc2ncc(-c3ccccc3)o2)cc(OC)c1,6.11%
7,COC(=O)Nc1nc2ccc(Oc3ccc(NC(=O)Nc4cc(C(F)(F)F)ccc4F)cc3)cc2s1,-0.86%
8,c1ccc(-c2n[nH]cc2-c2ccnc(-c3ccc(OCCn4ccnc4)cc3)c2)nc1,-0.71%
9,OCCCNc1nccc(-c2c(-c3ccc(F)cc3)nn3cc(C(F)(F)F)ccc23)n1,4.28%
10,O=C(O[C@H]1CN[C@H](C#Cc2cc3ncnc(Nc4ccc5c(ccn5Cc5cc(F)ccc5F)c4)c3s2)C1)N1CCOCC1,2.54%
11,NC(=O)c1ccc2c(-c3ccnc(NCCCO)n3)c(-c3ccc(F)cc3)nn2c1,4.28%
12,FC(F)(F)CNc1nccc(-c2cnn3ncccc23)n1,6.06%
13,CS(=O)(=O)Nc1ccc(-c2cc(-c3ccccc3)cc(C(N)=O)c2N)cc1,-1.12%
14,CS(=O)(=O)CCNCc1ccc(-c2ccc3ncnc(Nc4ccc(OCc5cccc(C(F)(F)F)c5)cc4)c3c2)o1,4.6%
15,COc1cccc(Nc2nccc(-c3cnn4ncccc34)n2)c1,5.37%
